The full data set covers some 7,900 targets. This sample favours those with a hit. About 0.6% of all pairs of compound and target were hits.
Assays:
Assay in all cases: log2 fold change, soluble protein after heating vs DMSO (PISA); higher = thermal stabilisation; K562 cells, 10 uM, 30 min; active = over 0.2 and 3.5 SD of the protein, either way, in both replicates (recomputed)
IRAK-1-4 Inhibitor I = compound: C1COCCN1CCN2C3=CC=CC=C3N=C2NC(=O)C4=CC(=CC=C4)[N+](=O)[O-] [IRAK-1-4 Inhibitor I]
Outline: (§1)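 K562 cells at 2×10^6 cells/mL were treated with 10 μM compound for 30 min. Aliquots were heated for 3 min across 48°C-58°C, pooled, and extracted in PBS with 0.5% NP-40 at 4°C; soluble protein was the supernatant after 21,000xg for 90 min. Soluble protein was quantified by TMTpro 16plex LC-MS/MS with channel sums equalised, and reported as log2 fold change in thermal stability against DMSO controls, with values from duplicates.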

ibrutinib = compound: C=CC(=O)N1CCC[C@@H](n2nc(-c3ccc(Oc4ccccc4)cc3)c3c(N)ncnc32)C1 [ibrutinib]
Outline: as §1

[1] = compound: CC(=O)c1cnc2ccc(-c3cc(Cl)c(O)c(Cl)c3)nc2c1N[C@H]1CC[C@H](CN(C)C)CC1
Outline: as §1

ralimetinib = compound: CC(C)(C)Cn1c(N)nc2ccc(-c3[nH]c(C(C)(C)C)nc3-c3ccc(F)cc3)nc21 [ralimetinib]
Outline: as §1

[2] = compound: CC(C)(O)CC(=O)NCCn1ccc2ncnc(Nc3ccc(Oc4cccc(C(F)(F)F)c4)c(Cl)c3)c21
Outline: as §1

[3] = compound: CC(C)C1=C2N=C(C=C(N2N=C1)NCC3=CC=CC=C3)NCCCCCCN
Outline: as §1

[4] = compound: CC(C)C[C@@H](C=O)NC(=O)[C@H](CC(C)C)NC(=O)[C@H](CC(C)C)NC(=O)OCc1ccccc1
Outline: as §1

pinometostat = compound: CC(C)N(C[C@H]1O[C@@H](n2cnc3c(N)ncnc32)[C@H](O)[C@@H]1O)[C@H]1C[C@@H](CCc2nc3cc(C(C)(C)C)ccc3[nH]2)C1 [pinometostat]
Outline: as §1

[5] = compound: CC1=C(C(CC(=O)N1)C2=CC=C(C=C2)C(F)(F)F)C(=O)NC3=C(C=C4C(=C3)C=NN4)F
Outline: as §1

[6] = compound: CC1=C(C2=C(C=C1)C(=O)C3=CC=CC=C3N2CCCN)C
Outline: as §1

Measured: log2 fold change

CHP1 (UniProt Q99653)
inactive: IRAK-1-4 Inhibitor I 0.091 | ibrutinib -0.024 | [1] 0.001 | ralimetinib 0.145 | [2] -0.017 | [3] 0.017 | [4] -0.061 | pinometostat -0.02 | [5] -0.017 | [6] -0.047

CNN2 (UniProt Q99439)
inactive: IRAK-1-4 Inhibitor I -0.037 | ibrutinib -0.07 | [1] 0.011 | ralimetinib 0.007 | [2] -0.091 | [3] -0.052 | [4] 0.038 | pinometostat 0.018 | [5] 0.05 | [6] 0.007

COQ7 (UniProt Q99807)
inactive: IRAK-1-4 Inhibitor I 0.08 | ibrutinib 0.021 | [1] -0.064 | ralimetinib -0.03 | [2] 0.01 | [3] -0.034 | [4] 0 | pinometostat -0.016 | [5] -0.018 | [6] -0.035

CPT2 (UniProt P23786)
UniProt P23786, sequence (P23786 whole entry, looked up): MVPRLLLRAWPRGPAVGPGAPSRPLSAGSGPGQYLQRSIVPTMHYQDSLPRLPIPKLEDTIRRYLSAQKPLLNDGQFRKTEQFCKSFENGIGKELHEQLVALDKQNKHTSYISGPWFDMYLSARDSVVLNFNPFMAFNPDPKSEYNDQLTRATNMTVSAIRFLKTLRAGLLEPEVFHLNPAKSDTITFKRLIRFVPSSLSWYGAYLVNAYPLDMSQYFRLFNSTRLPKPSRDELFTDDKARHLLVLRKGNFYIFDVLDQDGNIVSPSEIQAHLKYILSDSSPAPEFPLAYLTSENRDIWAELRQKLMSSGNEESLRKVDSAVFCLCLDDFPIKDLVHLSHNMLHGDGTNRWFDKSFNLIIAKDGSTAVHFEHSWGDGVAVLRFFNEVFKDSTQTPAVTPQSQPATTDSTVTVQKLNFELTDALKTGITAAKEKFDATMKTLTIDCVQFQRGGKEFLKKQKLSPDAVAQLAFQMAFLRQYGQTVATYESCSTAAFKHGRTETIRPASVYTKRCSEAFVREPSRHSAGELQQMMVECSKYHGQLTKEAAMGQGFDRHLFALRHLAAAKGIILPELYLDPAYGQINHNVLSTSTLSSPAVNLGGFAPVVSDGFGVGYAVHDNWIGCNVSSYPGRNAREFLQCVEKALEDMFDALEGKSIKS
inactive: IRAK-1-4 Inhibitor I 0.101 | ibrutinib 0.095 | [1] 0.201 | ralimetinib -0.079 | [3] -0.488 | [4] 0.16 | pinometostat -0.145 | [5] -0.051 | [6] 0.256
active: [2] -0.704

CRLF3 (UniProt Q8IUI8)
inactive: IRAK-1-4 Inhibitor I 0 | ibrutinib -0.047 | [1] -0.079 | ralimetinib 0.008 | [2] -0.122 | [3] -0.166 | [4] 0.013 | pinometostat -0.001 | [5] 0.015 | [6] -0.035

CASP3 (UniProt P42574)
inactive: IRAK-1-4 Inhibitor I 0.074 | ibrutinib 0.008 | [1] 0 | ralimetinib -0.022 | [2] 0.043 | [3] 0.048 | [4] 0.067 | pinometostat -0.076 | [5] 0.011 | [6] 0.05

CDC42SE1 (UniProt Q9NRR8)
inactive: IRAK-1-4 Inhibitor I 0.066 | ibrutinib 0.049 | [1] -0.004 | ralimetinib 0.021 | [2] 0.042 | [3] -0.111 | [4] 0.074 | pinometostat 0.11 | [5] 0.282 | [6] 0.015

C9orf64 (UniProt Q5T6V5)
inactive: IRAK-1-4 Inhibitor I -0.041 | ibrutinib -0.03 | [1] -0.019 | ralimetinib -0.018 | [2] -0.181 | [3] -0.288 | [4] 0.012 | pinometostat 0.053 | [5] 0.02 | [6] -0.097

CDC37L1 (UniProt Q7L3B6)
inactive: IRAK-1-4 Inhibitor I 0.004 | ibrutinib -0.018 | [1] -0.012 | ralimetinib -0.059 | [2] -0.118 | [3] -0.004 | [4] 0 | pinometostat -0.015 | [5] 0.062 | [6] -0.281

CEPT1 (UniProt Q9Y6K0)
UniProt Q9Y6K0, sequence (Q9Y6K0 whole entry, looked up): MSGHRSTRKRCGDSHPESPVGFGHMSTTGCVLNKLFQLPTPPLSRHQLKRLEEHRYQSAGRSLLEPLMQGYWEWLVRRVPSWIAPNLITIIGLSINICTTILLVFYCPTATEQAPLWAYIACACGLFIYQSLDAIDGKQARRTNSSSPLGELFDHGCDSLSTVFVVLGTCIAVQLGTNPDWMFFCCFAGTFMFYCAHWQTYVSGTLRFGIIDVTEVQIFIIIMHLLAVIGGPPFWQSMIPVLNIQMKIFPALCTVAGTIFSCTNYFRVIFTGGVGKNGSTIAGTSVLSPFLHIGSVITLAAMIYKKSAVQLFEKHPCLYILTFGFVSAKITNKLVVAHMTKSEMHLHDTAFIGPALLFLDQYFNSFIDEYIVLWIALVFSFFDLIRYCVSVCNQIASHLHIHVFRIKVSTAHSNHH
inactive: IRAK-1-4 Inhibitor I 0.035 | ibrutinib -0.014 | [1] 0.072 | ralimetinib -0.026 | [2] 0.073 | [4] -0.118 | pinometostat -0.016 | [5] 0.023 | [6] 0.118
active: [3] -0.466

CKS1B (UniProt P61024)
active: ralimetinib 0.222
inactive: IRAK-1-4 Inhibitor I -0.011 | ibrutinib -0.008 | [1] -0.127 | [2] 0.001 | [3] 0.027 | [4] -0.031 | pinometostat -0.044 | [5] 0.036 | [6] 0.054

CALB1 (UniProt P05937)
active: [3] -0.245
inactive: IRAK-1-4 Inhibitor I 0.016 | ibrutinib -0.033 | [1] 0.017 | ralimetinib -0.078 | [2] -0.052 | [4] -0.017 | pinometostat -0.043 | [5] 0.055 | [6] -0.148

CCDC82 (UniProt Q8N4S0)
active: [6] -0.65
inactive: IRAK-1-4 Inhibitor I -0.041 | ibrutinib 0.022 | [1] -0.07 | ralimetinib -0.023 | [2] 0.012 | [3] 0 | [4] 0.028 | pinometostat -0.019 | [5] 0.108

CCAR1 (UniProt Q8IX12)
inactive: IRAK-1-4 Inhibitor I 0.002 | ibrutinib 0.003 | [1] -0.039 | ralimetinib -0.012 | [2] -0.103 | [3] -0.168 | [4] 0.006 | pinometostat -0.009 | [5] -0.03 | [6] 0.209

CPD (UniProt O75976)
inactive: IRAK-1-4 Inhibitor I -0.011 | ibrutinib -0.018 | [1] -0.015 | ralimetinib -0.03 | [2] -0.058 | [3] -0.126 | [4] 0.077 | pinometostat 0.002 | [5] 0.04 | [6] -0.019

CALCOCO2 isoform 4 (UniProt Q13137)
active: [3] -0.599
inactive: IRAK-1-4 Inhibitor I 0.004 | ibrutinib -0.016 | [1] -0.09 | ralimetinib 0.045 | [2] -0.005 | [4] 0.115 | pinometostat 0.054 | [5] 0.045 | [6] -0.065

CCNB1 (UniProt P14635)
inactive: IRAK-1-4 Inhibitor I 0.035 | ibrutinib -0.024 | ralimetinib -0.016 | [2] -0.005 | [3] -0.014 | [4] 0.006 | pinometostat -0.018 | [5] -0.007 | [6] 0.007
active: [1] -0.221

CSNK2A1 (UniProt P68400)
UniProt P68400, sequence (P68400 whole entry, looked up): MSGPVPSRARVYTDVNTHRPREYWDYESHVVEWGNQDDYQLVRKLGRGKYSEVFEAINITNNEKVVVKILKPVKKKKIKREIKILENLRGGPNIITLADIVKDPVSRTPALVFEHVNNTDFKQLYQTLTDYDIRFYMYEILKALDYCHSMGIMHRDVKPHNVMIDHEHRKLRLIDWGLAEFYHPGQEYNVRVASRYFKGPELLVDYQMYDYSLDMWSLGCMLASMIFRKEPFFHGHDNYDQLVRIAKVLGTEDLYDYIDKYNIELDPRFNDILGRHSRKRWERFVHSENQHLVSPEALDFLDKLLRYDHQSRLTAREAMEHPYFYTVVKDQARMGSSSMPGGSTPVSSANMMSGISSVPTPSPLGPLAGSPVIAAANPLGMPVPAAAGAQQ
active: [1] 0.245
inactive: IRAK-1-4 Inhibitor I 0.022 | ibrutinib 0.029 | ralimetinib -0.082 | [2] 0.006 | [3] -0.064 | [4] -0.021 | pinometostat 0.103 | [5] 0.004 | [6] 0.159

CHCHD2 (UniProt Q9Y6H1)
inactive: IRAK-1-4 Inhibitor I 0.009 | ibrutinib 0.067 | [1] 0.022 | ralimetinib -0.035 | [2] -0.017 | [3] 0.095 | [4] -0.071 | pinometostat -0.068 | [5] 0.144 | [6] -0.004

CDC42EP1 (UniProt Q00587)
active: [1] -0.527 | [3] -0.43
inactive: IRAK-1-4 Inhibitor I 0.097 | ibrutinib 0.086 | ralimetinib 0.076 | [2] -0.104 | [4] -0.009 | pinometostat -0.043 | [5] -0.054 | [6] -0.055

CNOT7 (UniProt Q9UIV1)
inactive: IRAK-1-4 Inhibitor I -0.039 | ibrutinib 0.022 | [1] -0.013 | ralimetinib -0.016 | [2] -0.021 | [3] -0.002 | [4] 0.079 | pinometostat 0.066 | [5] -0.039 | [6] 0.033

CERT isoform 3 (UniProt Q9Y5P4)
UniProt Q9Y5P4, sequence (Q9Y5P4 whole entry, looked up): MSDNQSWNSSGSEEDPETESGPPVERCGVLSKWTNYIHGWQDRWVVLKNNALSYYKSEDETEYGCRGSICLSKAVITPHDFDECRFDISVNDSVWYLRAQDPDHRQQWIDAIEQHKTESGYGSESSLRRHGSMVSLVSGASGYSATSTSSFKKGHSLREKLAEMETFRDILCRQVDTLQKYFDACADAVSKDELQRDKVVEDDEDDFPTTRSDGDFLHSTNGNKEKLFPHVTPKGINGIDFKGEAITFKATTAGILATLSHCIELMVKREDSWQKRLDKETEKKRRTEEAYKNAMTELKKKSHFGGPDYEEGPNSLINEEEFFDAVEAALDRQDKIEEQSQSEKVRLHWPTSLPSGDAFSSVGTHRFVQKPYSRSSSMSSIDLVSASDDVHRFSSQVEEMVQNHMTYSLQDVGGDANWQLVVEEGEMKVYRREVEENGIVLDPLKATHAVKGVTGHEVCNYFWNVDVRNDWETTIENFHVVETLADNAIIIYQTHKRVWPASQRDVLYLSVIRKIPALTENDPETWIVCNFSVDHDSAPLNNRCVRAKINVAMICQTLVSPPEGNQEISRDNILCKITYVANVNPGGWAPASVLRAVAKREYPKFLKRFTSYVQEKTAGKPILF
active: [1] -0.382
inactive: IRAK-1-4 Inhibitor I -0.052 | ibrutinib 0.017 | ralimetinib 0.038 | [2] 0.166 | [3] 0.103 | [4] 0.005 | pinometostat 0.026 | [5] -0.048 | [6] -0.033

COX15 (UniProt Q7KZN9)
UniProt Q7KZN9, sequence (Q7KZN9 whole entry, looked up): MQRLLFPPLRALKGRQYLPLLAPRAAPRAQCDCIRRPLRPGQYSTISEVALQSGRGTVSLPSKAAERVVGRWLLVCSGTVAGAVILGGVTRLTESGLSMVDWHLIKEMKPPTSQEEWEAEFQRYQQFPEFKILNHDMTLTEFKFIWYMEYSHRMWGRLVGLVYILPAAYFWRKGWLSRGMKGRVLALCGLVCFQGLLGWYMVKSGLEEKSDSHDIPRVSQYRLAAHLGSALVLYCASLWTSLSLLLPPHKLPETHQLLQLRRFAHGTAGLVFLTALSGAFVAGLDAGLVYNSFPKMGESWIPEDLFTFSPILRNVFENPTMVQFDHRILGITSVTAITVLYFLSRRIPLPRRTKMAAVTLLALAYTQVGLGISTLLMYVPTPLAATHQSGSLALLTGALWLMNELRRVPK
inactive: IRAK-1-4 Inhibitor I 0.022 | ibrutinib -0.04 | [1] 0.027 | ralimetinib -0.03 | [2] -0.036 | [3] -0.04 | [4] 0.001 | pinometostat -0.022 | [5] -0.004 | [6] 0.008

CSNK1A1 (UniProt P48729)
UniProt P48729, sequence (P48729 whole entry, looked up): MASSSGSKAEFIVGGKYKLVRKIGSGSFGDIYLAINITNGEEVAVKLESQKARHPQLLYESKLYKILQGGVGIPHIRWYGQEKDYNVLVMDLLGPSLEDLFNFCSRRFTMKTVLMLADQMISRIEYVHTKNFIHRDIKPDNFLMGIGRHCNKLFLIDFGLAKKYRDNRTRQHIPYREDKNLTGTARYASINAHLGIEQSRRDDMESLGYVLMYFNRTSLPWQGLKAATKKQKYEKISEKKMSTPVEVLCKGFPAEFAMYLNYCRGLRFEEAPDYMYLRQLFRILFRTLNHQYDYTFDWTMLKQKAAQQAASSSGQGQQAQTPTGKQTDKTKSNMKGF
active: [3] -0.25
inactive: IRAK-1-4 Inhibitor I -0.016 | ibrutinib 0.015 | [1] -0.053 | ralimetinib 0.026 | [2] -0.041 | [4] 0.145 | pinometostat 0.112 | [5] 0.038 | [6] 0.028

CPSF7 isoform 3 (UniProt Q8N684)
UniProt Q8N684, sequence (Q8N684 whole entry, looked up): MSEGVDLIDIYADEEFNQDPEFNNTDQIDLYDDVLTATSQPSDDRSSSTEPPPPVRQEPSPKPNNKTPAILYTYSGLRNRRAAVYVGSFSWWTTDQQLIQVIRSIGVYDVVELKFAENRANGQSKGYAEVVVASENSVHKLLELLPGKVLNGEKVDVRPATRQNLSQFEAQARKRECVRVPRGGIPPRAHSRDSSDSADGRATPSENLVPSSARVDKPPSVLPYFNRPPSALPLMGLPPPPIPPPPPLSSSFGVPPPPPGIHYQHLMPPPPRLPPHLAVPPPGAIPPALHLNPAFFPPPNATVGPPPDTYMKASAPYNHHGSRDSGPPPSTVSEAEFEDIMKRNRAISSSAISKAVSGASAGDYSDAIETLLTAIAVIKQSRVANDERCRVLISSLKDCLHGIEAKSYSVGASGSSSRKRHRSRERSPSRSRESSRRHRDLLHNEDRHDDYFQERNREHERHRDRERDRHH
active: [1] -0.242 | [6] 0.236
inactive: IRAK-1-4 Inhibitor I -0.037 | ibrutinib 0 | ralimetinib 0.003 | [2] -0.002 | [3] 0.02 | [4] -0.045 | pinometostat -0.028 | [5] -0.016

CETN3 (UniProt O15182)
inactive: IRAK-1-4 Inhibitor I 0.031 | ibrutinib -0.022 | [1] -0.006 | ralimetinib -0.075 | [2] 0.035 | [3] -0.038 | [4] 0.039 | pinometostat 0.016 | [5] -0.002 | [6] -0.18

CBX1 (UniProt P83916)
inactive: IRAK-1-4 Inhibitor I -0.105 | ibrutinib -0.001 | [1] -0.038 | ralimetinib -0.054 | [2] 0.013 | [3] 0.034 | [4] -0.007 | pinometostat -0.143 | [5] -0.026
active: [6] -0.288

CDC42BPB (UniProt Q9Y5S2)
UniProt Q9Y5S2, sequence (Q9Y5S2 whole entry, looked up): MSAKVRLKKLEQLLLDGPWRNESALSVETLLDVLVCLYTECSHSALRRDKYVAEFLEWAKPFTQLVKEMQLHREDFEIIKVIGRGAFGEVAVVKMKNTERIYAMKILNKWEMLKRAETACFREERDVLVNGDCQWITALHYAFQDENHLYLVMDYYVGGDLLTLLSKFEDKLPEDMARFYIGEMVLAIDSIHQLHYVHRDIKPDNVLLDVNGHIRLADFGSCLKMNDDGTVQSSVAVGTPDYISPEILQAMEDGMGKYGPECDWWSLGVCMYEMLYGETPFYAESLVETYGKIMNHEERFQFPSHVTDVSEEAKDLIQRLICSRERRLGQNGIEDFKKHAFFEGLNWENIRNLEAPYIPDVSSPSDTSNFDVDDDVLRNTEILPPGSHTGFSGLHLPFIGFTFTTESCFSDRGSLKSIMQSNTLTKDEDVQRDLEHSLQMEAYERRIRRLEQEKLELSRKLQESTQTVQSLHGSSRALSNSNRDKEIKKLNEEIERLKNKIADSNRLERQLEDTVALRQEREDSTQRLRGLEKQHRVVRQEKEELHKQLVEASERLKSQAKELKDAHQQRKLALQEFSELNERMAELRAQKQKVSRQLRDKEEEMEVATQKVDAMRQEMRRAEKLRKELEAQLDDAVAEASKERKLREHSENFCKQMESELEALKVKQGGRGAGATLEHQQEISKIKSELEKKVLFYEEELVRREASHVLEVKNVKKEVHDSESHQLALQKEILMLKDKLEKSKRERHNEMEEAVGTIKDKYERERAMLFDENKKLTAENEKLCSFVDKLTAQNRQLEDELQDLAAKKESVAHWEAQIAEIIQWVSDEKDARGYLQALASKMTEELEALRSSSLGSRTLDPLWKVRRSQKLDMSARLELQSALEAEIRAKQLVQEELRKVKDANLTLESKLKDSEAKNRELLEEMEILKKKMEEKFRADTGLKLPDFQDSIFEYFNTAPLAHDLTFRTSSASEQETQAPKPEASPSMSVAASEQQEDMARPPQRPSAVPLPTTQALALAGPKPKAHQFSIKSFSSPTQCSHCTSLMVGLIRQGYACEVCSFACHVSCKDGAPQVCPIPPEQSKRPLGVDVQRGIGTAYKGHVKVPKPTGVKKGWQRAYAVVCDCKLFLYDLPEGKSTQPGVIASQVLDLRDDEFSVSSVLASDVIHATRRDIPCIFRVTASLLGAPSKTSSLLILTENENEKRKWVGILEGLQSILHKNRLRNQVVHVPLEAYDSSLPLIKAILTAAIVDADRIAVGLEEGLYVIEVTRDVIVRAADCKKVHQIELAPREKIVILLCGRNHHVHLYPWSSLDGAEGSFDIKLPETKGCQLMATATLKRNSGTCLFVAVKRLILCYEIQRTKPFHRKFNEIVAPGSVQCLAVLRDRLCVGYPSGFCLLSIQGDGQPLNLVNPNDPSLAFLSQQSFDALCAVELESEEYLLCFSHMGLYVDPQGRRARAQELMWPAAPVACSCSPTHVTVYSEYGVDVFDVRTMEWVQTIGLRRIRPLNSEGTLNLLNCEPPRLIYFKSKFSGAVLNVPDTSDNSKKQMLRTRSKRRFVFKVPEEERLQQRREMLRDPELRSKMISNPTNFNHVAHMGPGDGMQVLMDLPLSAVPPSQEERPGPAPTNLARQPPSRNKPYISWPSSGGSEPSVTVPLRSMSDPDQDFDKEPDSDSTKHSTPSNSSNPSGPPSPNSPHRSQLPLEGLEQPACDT
active: [1] -0.637
inactive: IRAK-1-4 Inhibitor I -0.022 | ibrutinib -0.167 | ralimetinib 0.124 | [2] 0.023 | [3] -0.063 | [4] -0.009 | pinometostat 0.267 | [5] -0.038 | [6] 0.023

CRTC2 (UniProt Q53ET0)
inactive: IRAK-1-4 Inhibitor I -0.024 | ibrutinib -0.048 | [1] -0.151 | ralimetinib 0 | [2] -0.053 | [3] -0.058 | [4] -0.032 | pinometostat 0.01 | [5] 0.113 | [6] 0.101

CCNK isoform 4 (UniProt O75909)
inactive: IRAK-1-4 Inhibitor I -0.143 | ibrutinib 0.02 | [1] -0.058 | ralimetinib 0.031 | [2] -0.007 | [3] -0.008 | [4] 0.045 | pinometostat 0.15 | [5] -0.046 | [6] -0.047
